# Assay results: the supplement of paper PMC11417369
# ± gives the standard deviation of the averaged measurements. In all, about 25,000 sequences were measured (“ln(normalized median fluorescence intensity)”: median about 7.9, highest 2% from about 11 on). Many of the other results were omitted from the sample, so the highest values are more common in it than they were.
# System: PfAP2-I AP2 domain 3 (GST-tagged)
# Assay: gcPBM binding intensity (ln(normalized median fluorescence intensity)); higher = stronger DNA binding
# Method in brief: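 Binding intensity is the highest Masliner-normalised natural-log median intensity over replicate spots in either probe orientation. To obtain it, GST-tagged P. falciparum DNA-binding domains made in E. coli were incubated for 1 h on an Agilent 4 × 180k array of primer-extended double-stranded 36-bp intergenic genomic probes plus negative controls. Detection used Alexa488 anti-GST antibody with scanning at 488 nm.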
row,Sequence,gcPBM binding intensity (ln)
1,ACCATATAATTTTTTTGTACATAATGATTTTTTTTT [XGTACX_site1104],7.99 ± 0.45
2,ATTAGTATAATGTAACTTAGTTAATAGTGCTAATAT [CACACA_negctrl_site764],9.54 ± 0.4
3,CATATTTGCACTTTCACACATAAATATATAACTATA [CACACA_site6016],11 ± 0.89
4,AAAAGGAGAAATATTGCACACGTGCAAAATGGTATG [CACACA_site4300],11.3 ± 0.085
5,ATTTTAAAAAGGATAGTGCAAATGTTAAAATAGGAC,10.6 ± 0.3
6,AAAAAAAAAAAACACACACACACACCCAAATATATA [CACACA_site150],7.91 ± 0.2
7,TAGAACAAATAAAACACACACATATAAATATAGATG [CACACA_site7325],7.65 ± 0.73
8,AATAAAATGAGATGTTGTACAGTTTTGATATATGCA [XGTACX_site3052],7.96 ± 0.19
9,ACAATGTCATTTGCTAGTACGCATATTGGTTGTAAA [XGTACX_site8924],7.76 ± 0.24
10,AAGGGTTATAAAAATTGTACTTTTTTTATTTTTTTT [XGTACX_site1313],7.72 ± 0.56
11,AAAAAATTAAAAATCACACATAAATATATATAAAAA [CACACA_site4192],7.53 ± 0.67
12,AAATCCATATAGGATTGTACATATATTATATATATA [XGTACX_site8818],8.46 ± 0.39
13,TACTATTTTTATAATACACACATATATTTGTGATAT [CACACA_site1775],7.84 ± 0.44
14,AAATAATTTATATGTAGTACATGTTGTAGATAATTT [XGTACX_site1031],8.16 ± 0.28
15,TTTAATTAAATATGTATATATATTCATGTATGTATA [GTGCAC_negctrl_site14],7.68 ± 0.26
16,AAAAGGGAAATAAAATAAAAAAAGAAACATATATAG [CACACA_negctrl_site455],7.72 ± 0.76
17,TATGAATGTATATGTTGTACATATAAATATTTATAT [XGTACX_site1146],7.72 ± 0.34
18,TATTGACATATATTAGTGCAATAATGAAATCAAGTA,10.9 ± 0.43
19,TATACAAGTATATAGGTGCATATATAAGTATATATT [GTGCAC_site9994],10.5 ± 0.53
20,GTATATTTTATTTTATGTACATATTCATTTTTTATT [XGTACX_site561],8.3 ± 0.4

row,Sequence,gcPBM binding intensity (ln)
1,ATATATATAACAAAAGTGCATTAAGGGGATGCTATA,11.5 ± 0.26
2,ATGTCAAATTTTTGTGCACACATATATAGTTATTAT [CACACA_site2242],10.78 ± 0.028
3,TTGTTGTGTATTATCGTGCACATAATATAAAAGATT,11.11 ± 0.078
4,GGGAAACGATTTAATACACACACGTATTATATATAT [CACACA_site1160],8.48 ± 0.59
5,ATATATATATAGTGCACACATATAAAATATATATAA [CACACA_site2745],11.29 ± 0.078
6,AATAAGTAACAAAATACACACATATAGGTAATTATA [CACACA_site6949],7.62 ± 0.59
7,CTCATTTTGTTAATGGTGCAAAAAAAAAAAAAAAAA,11.1 ± 0.73
8,TATAATAACAATTTAGTGCATATAATAATATTTTAT,10 ± 0.19
9,TACCCTTGCATGTAGGTGCAATTTTTTTTTTTTTTT,10.6 ± 0.35
10,TATTATTATTTTATGGTGCAAAAAAAAAAAAAAAAA,10.9 ± 0.61
11,ATTTTTTTATTTTGTGCACACACATAAAAATATATA [CACACA_site762],11.1 ± 0.27
12,ATTTTTTTCTTAGGAGTGCACTTATATTTATTTTAT,10.8 ± 0.49
13,ATATTGCTTATTTGATGTACGAATACACTAGTATTA [XGTACX_site4536],7.79 ± 0.64
14,TAATATATATAACAAGTGCAAAAAAATATAGATATT [GTGCAC_site9625],9.38 ± 0.33
15,TTTTTAAAATATTTAACACACAATTTTAATGCATAA [CACACA_site6036],8.8 ± 0.11
16,GCTAAAAGTATATGCACACACATATAGATGCACATA [CACACA_site6868],10 ± 0.14
17,AAAAACTTATATGATACACACGATAAACAAAATAAA [CACACA_site1039],7.91 ± 0.42
18,ACTTTTATTCGCTTACGTACATATATTATATATTAT [XGTACX_site4459],8.75 ± 0.55
19,TTTTTTTTTAATATTTGTACACAACATGAAACATTT [XGTACX_site473],8.16 ± 0.53
20,CCTTTCCTTTTATAAGTGCATATAACAAATGTATAC [GTGCAC_site9872],10 ± 0.11

row,Sequence,gcPBM binding intensity (ln)
1,TTTATTTTCCAAAGGGTGCACATAGTTGAAACGATA,11.1 ± 0.44
2,ATATATATATATATTGTGCACAAAAAAAAATAAGCA,11.2 ± 0.15
3,TTATATAAAGAATGTACACACAGAAATGCACCCACA [CACACA_site2282],11 ± 0.57
4,ATAAAATATATATGCACACACATATATATTTCATAC [CACACA_site3547],9.5 ± 0.14
5,ATTTAAATACAAAATTGTACTTTTCTATATTTAACA [XGTACX_site6146],7.79 ± 0.41
6,TTTTATTAAAACCACGCATGCAGAGGAAACGGTGAG [TGCATGCA_site1029],8.45 ± 0.64
7,TAATAATCAAGTTAACGTACAAAATCATCTATAGAA [XGTACX_site5921],8.03 ± 0.13
8,TTGTGTAAATGTTAAGTGCATTTGGTAAAATATAAA [GTGCAC_site9699],9.51 ± 0.11
9,AGTTGCATACATTGAAGTACAGAACATTTATATATA [XGTACX_site240],7.86 ± 0.44
10,CGATTTTTTAAGTTTGTGCACTTAAAAACTATAACA,10.9 ± 0.54
11,GTATATATCTAAAAATATATATATATATATATATAT [CACACA_negctrl_site788],9.37 ± 0.72
12,GAACAAAATTTTATATGTACATAATATTTATATATA [XGTACX_site3667],8 ± 0.2
13,TTTTCTTTTTGTTCGTGTACACACATGAAATTTATA [XGTACX_site3301],8.78 ± 0.68
14,TAATATATTATAAACACATGCACATTAATAATAACT [TGCATGCA_site708],8.08 ± 0.58
15,TGGGCACCCATATACACACACAAATACAATGATAAA [CACACA_site4762],7.78 ± 0.28
16,TATAATAAATCAAATGCACACACACTAATAAAAAAA [CACACA_site7937],9.15 ± 0.11
17,AATTTTTTATTCTTTGCATGTCATCATATATAATAT [TGCATGCA_site549],8.12 ± 0.69
18,TAAAATAAATTGTGCACACATATTTATAAATATGAA [CACACA_site2331],11.3 ± 0.35
19,ACAGAATATTTAATTCAACACACATACATATTTATT [CACACA_site8734],7.61 ± 0.52
20,TTTATTTATATAATTACACACATATATACGCAAATG [CACACA_site2794],7.78 ± 0.31
